# ATXN viability = Viability Counterscreen for Primary qHTS for Inhibitors of ATXN expression; S2 cells (HEK-293 line with an ATXN2-luciferase reporter) viability, CellTiter-Fluor protease fluorescence, 24 h; Potency, µM (top dose mostly 56.7 µM), actives largely listed as cytotoxic; hit rate 0.49% among 400,000; AID 651635, 2014; also: nearly all actives have a fitted effect of over 40% in size
# TGFb inhibitor = qHTS for Inhibitors of TGF-b; hit rate 1.2% among 410,000; AID 588855, 2011; Potency, µM (doses to about 46.1 µM), for inactives: at the highest dose activity, negative = inhibition, most hits filed as inhibitors; HepG2 CAGA-GFP TGF-b/SMAD3 reporter, GFP fluorescence, 18 h; TGF-beta stimulated, 500 pg/mL final; also: % is scaled to controls: 0 for no effect and ±100 for the full control effect; nearly all actives have a fitted effect of over 65% in size
#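 HEPG2 CAGA-GFP, 1000 cells/well; 2 h settle, 37 C; cpd via pin tool; TGF-b 500 pg/mL final; 18 h, 37 C; GFP imaging ex488/em500-530; %Activity normalised to -TGF-b and +DMSO controls; CRC fit, curve class.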
# Gal4-VP16 FLuc = VP16 counterscreen qHTS for inhibitors of ROR gamma transcriptional activity; Drosophila S2 Gal4-VP16 UAS-luciferase, luminescence, 20 h; Potency, µM (highest dose often 53.6 µM), for the others: top-dose activity, negative = inhibition, usual class: inhibitors; hit rate 3.5% among 310,000; AID 2546, 2010;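 also: Gal4-VP16 expression switched on by copper sulfate through the metallothionein promoter; % is scaled to controls: 0 for no effect and ±100 for the full control effect; nearly all actives have a fitted effect of over 50% in size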
# ATXN2 expr inh = Primary qHTS for Inhibitors of ATXN expression. HEK-293 ATXN2-luciferase reporter, luminescence, 24 h. Potency, µM (doses to about 57 µM), inactives show top-dose activity change, negative = inhibition, hits mostly inhibitors. hit rate 0.72% among 360,000; also: % is scaled to controls: 0 for no effect and ±100 for the full control effect; nearly all actives have a fitted effect of over 55% in size
#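 ATXN2-luciferase reporter cells (luciferase flanked by upstream and downstream ATXN2 gene portions) were treated 24 h at 37 °C with compounds at up to 57 uM. SteadyGlo luminescence gave expression; GF-AFC fluorescence gave viability.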
# RORgamma inh = qHTS for inhibitors of ROR gamma transcriptional activity | Nuclear receptor ROR-gamma (Mus musculus), P51450 | Drosophila S2 Gal4-RORgamma UAS-luciferase reporter, 20 h | Potency, µM (top dose mostly 53.6 µM), for the others: at the highest dose activity change, negative = inhibition, usual class: inhibitors | hit rate 5.4% among 310,000 | AID 2551, 2010; also: % is scaled to controls: 0 for no effect and ±100 for the full control effect; nearly all actives have a fitted effect of over 60% in size
# Target sequence (P51450 whole entry, looked up, the tested form may be a part): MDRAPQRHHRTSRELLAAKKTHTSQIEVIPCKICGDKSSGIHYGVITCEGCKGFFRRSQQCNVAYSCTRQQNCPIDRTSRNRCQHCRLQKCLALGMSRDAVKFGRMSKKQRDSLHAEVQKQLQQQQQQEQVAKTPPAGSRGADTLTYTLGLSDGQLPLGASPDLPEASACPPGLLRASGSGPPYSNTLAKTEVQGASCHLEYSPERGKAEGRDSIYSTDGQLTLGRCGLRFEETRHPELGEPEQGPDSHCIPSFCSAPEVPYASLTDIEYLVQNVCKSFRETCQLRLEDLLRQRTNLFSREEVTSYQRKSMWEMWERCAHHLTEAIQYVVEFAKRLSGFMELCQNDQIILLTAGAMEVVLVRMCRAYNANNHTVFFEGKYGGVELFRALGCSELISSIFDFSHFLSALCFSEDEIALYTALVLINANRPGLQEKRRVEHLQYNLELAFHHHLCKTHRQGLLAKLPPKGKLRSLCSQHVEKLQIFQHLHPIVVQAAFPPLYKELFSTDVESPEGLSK
#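 Schneider cells (Drosophila), stable Gal4 DBD–ROR gamma + UAS-luc; 1 hr cmpd preincubation; Cu2+ induction 700 uM final; 20 hr ambient; luminescence.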
# HepG2 viability = qHTS for Inhibitors of TGF-b: Cytotox Counterscreen | Potency, µM (titrated, usually from 46.1 µM), for inactives: at the top dose activity change, negative = cytotoxicity, actives largely listed as cytotoxic | HepG2 CAGA-GFP viability, ATP luminescence, 18 h | hit rate 0.76% among 410,000 | AID 588856, 2011
#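 HepG2 CAGA-GFP cells (1000/well, DMEM with 1% FBS) received compound, then TGF-beta at 500 pg/mL final, and were incubated 18 hours at 37 degrees C. Viability was read by CellTiter-Glo luminescence. Media-only wells were set as complete cell-killing and DMSO as no toxicity.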
# Active calls of the source: *; i = inactive; ? = inconclusive; / = not tested or not shown. Compounds with a hit are over-represented: about 6.1% of the library has one in this group of screens. Calls follow the shape of the dose curve; as a rule, active = well fitted curve in the direction sought with a large enough effect; inconclusive = small, poorly fitted or top-dose-only effect, or another doubt; inactive = no such curve, though single readings can be large; an effect the other way counts as inactive or inconclusive. Potency is read from the fitted curve at half-maximal effect.
SMILES,ATXN viability,TGFb inhibitor,Gal4-VP16 FLuc,ATXN2 expr inh,RORgamma inh,HepG2 viability
C=Cc1ccc(Cn2c(C)c(CNCc3cccc(Br)c3)c(C(=O)O)c2C)cc1,i,-1.7%,/,1.7%,/,4.0%
Fc1ccc(-c2nnc3ccc(N4CCc5ccccc5C4)nn23)cc1,/,20.4%,-23.4%,31.6µM*,21.8%,1.0%
c1ccc(CN2c3ccccc3-c3nc4ccccc4n3C2c2ccccn2)cc1 (centres undefined),/,-2.2%,-29.3%,/,15.8µM*,-2.1%
COc1ccc(Br)cc1CN(C)CC(O)COc1ccc(Br)cc1 (centres undefined),i,?,-25.7%,?,32.3%,17.8µM*
Cc1ccc(NN2C(=O)C=C(c3ccc(Cl)cc3)C2=O)cc1,/,?,8.91µM*,25.1µM*,7.08µM*,-54.5%
COc1cccc(Oc2ccc(C(F)(F)F)cc2NC(=O)CCc2nc3ccccc3c(=O)[nH]2)c1,?,?,29.6%,14.8%,27.7%,14.8%
COc1cc(/C=C/c2ccc3cccc(O)c3n2)c(Br)cc1O,/,/,?,/,2.82µM*,/
CC(=O)Nc1cccc(-n2c(=O)n(C3CC3)c(=O)c3c(Nc4ccc(I)cc4F)n(C)c(=O)c(C)c32)c1,/,/,/,-6.0%,/,/
O=c1c2ccccc2sn1-c1ccc(F)cc1,?,10µM*,/,-11.6%,/,-92.5%
CC[C@H](C)[C@H](N)C(=O)O,i,/,/,20.2%,/,/
Cc1cccc(N(C)C(=S)Oc2ccc3c(c2)C2CCC3C2)c1 (centres undefined),i,/,/,7.8%,/,/
Cc1ccc(Nc2nc(CSc3nnc(-c4ccc(F)cc4)n3C)cs2)cc1,i,?,2.6%,3.0%,11.2µM*,-11.6%
O=[N+]([O-])c1ccc(Sc2nnnn2-c2ccccc2)c(Cl)c1,i,-25.2%,3.6%,5.8%,?,-94.7%
Cc1ccccc1C1C(C#N)=C2N=C(N)c3c(sc4c3CCCCC4)N2C2=C1C(=O)CC(C)(C)C2 (centres undefined),i,0.0%,?,2.7%,12.6µM*,-4.9%
CCC1(C2CCN(C(=O)c3ccccc3Cl)CC2)NC(=O)N(CCc2scnc2C)C1=O (centres undefined),i,/,/,/,/,/
COc1ccc(/C=C/CN2CCC(C(=O)NC(c3ccc(F)cc3)c3ccc4ccccc4n3)CC2)cc1 (centres undefined),35.5µM*,?,/,?,/,-86.8%
CC(C)c1cc2c(c(O)c1O)[C@@]13CCCC(C)(C)C1CC2OC3=O (some centres undefined),?,12.6µM*,?,?,14.1µM*,-28.3%
Cc1[nH]n(C(N)=S)c(=O)c1N=Nc1ccc(S(=O)(=O)N2CCCC2)cc1,?,-4.5%,1.26µM*,-1.0%,0.282µM*,-11.8%
COc1cc(-c2c(-c3ccc4c(c3)OCO4)noc2-c2ccsc2)cc(OC)c1OC,/,0.5%,/,/,/,14.3%
COc1ccc(-c2c(C)c3ccc(O)c(CN4CCCC(C)C4)c3oc2=O)cc1OC (centres undefined),/,-9.1%,/,-10.2%,/,-12.7%
CN1CCN(C(=O)CCCN2C(=O)/C(=C/c3ccccc3)SC2=S)CC1,?,?,-4.2%,-31.7%,-14.9%,-28.7%
Cc1ccc(S(=O)(=O)N2CCCN(Cc3nc4ccccc4c(=O)[nH]3)CC2)cc1,i,7.9%,/,-6.8%,/,-13.1%
CCN(CC)CCNC(=O)c1ccc2c(=O)n(C3CCCC3)c(=S)[nH]c2c1,i,-15.1%,1.0%,-3.2%,-36.8%,-54.3%
COc1ccccc1-c1c(-c2ccc(OCC(=O)NN)cc2O)n[nH]c1C(F)(F)F,i,-13.8%,11.2µM*,0.0%,-25.5%,-27.4%
COc1ccc(NC(=O)c2c(C)oc3ccc(O)c(CN4CCCC(C)C4)c23)cc1Cl (centres undefined),/,/,/,/,/,11.2µM*
SMILES,ATXN viability,TGFb inhibitor,Gal4-VP16 FLuc,ATXN2 expr inh,RORgamma inh,HepG2 viability
CC(C)C(=O)NNS(=O)(=O)c1ccccc1[N+](=O)[O-],i,-3.2%,5.9%,-2.1%,-15.5%,15.8µM*
CC(C)c1ccc(NC(=O)Nc2nc(C(C)N)cs2)cc1 (centres undefined),/,17.8µM*,/,?,/,-84.9%
O=C(COCc1cc(-c2ccc3c(c2)OCO3)on1)Nc1cccc(O)c1,/,-30.4%,/,/,/,-3.9%
CC(=O)c1cccc(NC(=O)CC2S/C(=N/N=C/c3cccs3)NC2=O)c1 (centres undefined),i,12.5%,-3.1%,10.2%,?,5.8%
C[C@@H]1CC=C[C@H]2[C@H]1C(=O)N(Cc1ccccc1)[C@H]2c1ccc2ccccc2c1,i,?,?,-11.6%,6.6%,-22.4%
COc1ccccc1CNc1nc(NC(C)C)nc2ccsc12,i,?,/,0.0%,/,-11.4%
CCCCCCSc1cc(-c2nc3ccc(Cl)cn3c2NCCCC)ccc1OC,i,9.4%,/,5.7%,/,-1.4%
CCC1S/C(=N/N=C/c2cccs2)NC1=O (centres undefined),i,5.9%,3.98µM*,0.8%,0.794µM*,-24.6%
CCOc1ccc(-c2nonc2NC(=O)c2oc3cc(Br)ccc3c2C)cc1,?,7.08µM*,/,-15.3%,/,-30.0%
COc1ccc(Cn2c3nc4ccccc4nc3c3c(=O)n(Cc4ccco4)cnc32)cc1,/,/,?,/,10µM*,/
CC(=O)c1ccc(Sc2nnnn2-c2ccccc2)c([N+](=O)[O-])c1,i,0.0%,11.2µM*,24.1%,8.91µM*,-80.2%
Cc1cccc(Cn2nc(C)c(NC(=O)c3ccc(F)cc3)c2C)c1,i,-6.5%,-8.4%,-9.8%,1.0%,-15.6%
CCc1cccc(NC(=O)CN2Cc3ccccc3C2=O)c1,/,-5.7%,/,/,/,0.7%
Cc1nn2c(nc1=O)NNC2(C)C(C)(C)C (centres undefined),i,-19.7%,-13.8%,-13.4%,11.2µM*,-49.8%
O=C(NC(=S)NCc1ccccc1)c1ccccc1,i,?,?,30.1%,3.16µM*,-16.4%
O=C(O)/C=C/C(=O)N1N=C(c2ccco2)CC1c1ccco1 (centres undefined),i,8.2%,1.6%,16.3%,13.0%,12.9%

# Screening results: PubChem BioAssay, National Center for Advancing Translational Sciences (NCATS)
